T1: UNK ZnF1-6 (called full-length) (human, UniProt Q9C0B0 30-357)
T1 sequence: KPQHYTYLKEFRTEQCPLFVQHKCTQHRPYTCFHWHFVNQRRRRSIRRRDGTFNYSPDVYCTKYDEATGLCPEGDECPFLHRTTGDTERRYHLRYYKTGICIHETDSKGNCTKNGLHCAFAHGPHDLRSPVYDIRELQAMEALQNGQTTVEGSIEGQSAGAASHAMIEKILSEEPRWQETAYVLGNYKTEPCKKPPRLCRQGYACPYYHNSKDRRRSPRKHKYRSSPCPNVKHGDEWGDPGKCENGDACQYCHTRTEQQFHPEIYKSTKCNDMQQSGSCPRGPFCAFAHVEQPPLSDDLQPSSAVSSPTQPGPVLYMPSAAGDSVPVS

B1: chr17:15565482:15566353:-|three_prime_utr|ENSG00000241322|control|control|control (ssRNA)
RNA: GGGAGUUCUACAGUCCGACGAUCCACCCAAAGAAAAAGUCUUGGAAAAUCCCUAUGUCACCUGACCAAUUCCUCCUGACUGUUAGCGCCCUGCAGCACGCCCGUAAUUCCGGGGAAUUUGCCUAUCCCUGUAGGCCCCAAACACAACAGAGGAUUGAGCAUCA
B2: chr16:58599380:58599482:-|5pUTR|ENSG00000125107|unk|FALSE|unique (ssRNA)
RNA: GGGAGUUCUACAGUCCGACGAUCCAGAACAGAGUAAGACCCCUGGUAAAGAAGAACUGAAGAUAUUAUACAGAUACCAGAUAUAGCCUAAUUACAAAGAAAGCAUUAACCUGCCUCUGAGGUGACUAAAGGGGAAUAAUGGUGCAACAGAGGAUUGAGCAUCA
B3: chr12:108645191:108645284:-|3pUTR|ENSG00000110880|msi1_unk|total|mutant (ssRNA)
RNA: GGGAGUUCUACAGUCCGACGAUCUCUUUUUUUUUUUUUUUUUUUAAGCCAUGACAUCCCAGAAGAGGACAGUGAAUUACUCCCCGGUCGGCUCUUACCGAGUGGCCACCGUGUUCUGUCAAAACACUUGCUUCCAUUUUCAGACAACAGAGGAUUGAGCAUCA
B4: chr8:23842113:23842214:-|3pUTR|ENSG00000159167|msi1|total|mutant (ssRNA)
RNA: GGGAGUUCUACAGUCCGACGAUCACUUCCGACAUUUUUGUGCCAUUAUAUUUGCAUUAUGUAUUUAUAAUUUAAAUGAUAUUCCGGUUUUUGGCUGAGUACUGGAAUAAACAGUGAGCAUAUCUGGUAUAUGUCAUUAUUUAUCAACAGAGGAUUGAGCAUCA
B5: chr1:202941098:202941199:-|3pUTR|ENSG00000159346|msi1_unk|total|mutant (ssRNA)
RNA: GGGAGUUCUACAGUCCGACGAUCCCUCCCUUACCCCCAUCCUUAACUUUGUAUCCUGGCUUAUAACAGGCCAUCCAUUUUUGCCGCACACUUUUCAAAAACAAUUAUAUACCCUGGUCCCAUCUUUCCCGGGCCUGGAUCUGCCAACAGAGGAUUGAGCAUCA
B6: chr9:74692981:74693082:+|3pUTR|ENSG00000198963|unk|total|mutant (ssRNA)
RNA: GGGAGUUCUACAGUCCGACGAUCUUUUAUAUUACUUCCGAAUGUAACCGGUUUUUGUCCUUAUUUUAUGUCCUGUAAAUUAUCCGUUCAAUACUGUCCGCAUUCCCGGAUAAUGCACACAUGAUUUCUGAAUGUUUUCUGUAACAACAGAGGAUUGAGCAUCA
B7: chr6:149889094:149889339:-|three_prime_utr|ENSG00000164520|control|control|control (ssRNA)
RNA: GGGAGUUCUACAGUCCGACGAUCGGCAGCUCCCUUUAAAGGUCAAAAGCCUUCCCUGUGUGGGUGUCAGUGUGUGUGUGCGAUAGAAAAUUUGAUUGACUUCUCCGUGGGCUUCCUGUCUGGAGAGUCAGUGAUGGCUAUAAGCAACAGAGGAUUGAGCAUCA
B8: ENSG00000198589:be:win_1801|CDS|ENSG00000198589|bound_else_gene|NA|bound_elsewhere_windowed (ssRNA)
RNA: GGGAGUUCUACAGUCCGACGAUCACAGUCAACAUAUAUAACACCAUUCGGAGAGUUGGAACAGUGCUUCUCAUCAUGCACACGCUGAAGUACUACUACUGGGCAGUGAAUCCUCAGGAUCGAAGUGGUAUCACCCCAAAAGGACAACAGAGGAUUGAGCAUCA
B9: chr21:18281039:18281221:-|CDS|ENSG00000154646|control|control|control (ssRNA)
RNA: GGGAGUUCUACAGUCCGACGAUCACCUCUCCUCAAACAGUCCCUCGAUUAAUAGAUGAAAUUGUCAUAAACCCUCAUUACAAUAGGCGAAGAAAGGACAACGACAUUGCCAUGAUGCAUCUGGAAUUUAAAGUGAAUUACACACAACAGAGGAUUGAGCAUCA
B10: chr12:98549714:98549829:+|3pUTR|ENSG00000120802|unk|FALSE|unique (ssRNA)
RNA: GGGAGUUCUACAGUCCGACGAUCGAAGAUGUAUAUUUAGACCAGCACACAAUUUUGAUUUCAAUUAGCCUUAUUCUAAUAUUUAGCUUUUAGAUCUUUCAUACACAUUUUCACGUACUUUGCAAUUGAGACCAGAAAGACUUGCAACAGAGGAUUGAGCAUCA
B11: chr11:74334375:74334476:-|3pUTR|ENSG00000165434|msi1|FALSE|unique (ssRNA)
RNA: GGGAGUUCUACAGUCCGACGAUCUUUUUGUUUUAUUUUUAAAAUGUGUAAAACAUCUUUUGUUUUAUAUGCUUUUAAGAAUGUAGAUUGUAAUUUAGGAAAUGGCAUAUAUUCUGCAAAGUGGUAUAAUGUUGUAUAUAUGAACAACAGAGGAUUGAGCAUCA
B12: ENSG00000198589:be:win_6551|CDS|ENSG00000198589|bound_else_gene|NA|bound_elsewhere_windowed (ssRNA)
RNA: GGGAGUUCUACAGUCCGACGAUCGACGUAUUUCAUUAGCUAGUCCACGUCAGCUUUUUAAGGCUUCUAAUAUGACCCAGCGAUGGCAACACAGAGAGAUAUCUAAUUUUGAGUACUUGAUGUUUCUCAACACGAUAGCAGGACCAACAGAGGAUUGAGCAUCA
B13: chr2:206311781:206311882:+|3pUTR|ENSG00000204186|unk|FALSE|unique (ssRNA)
RNA: GGGAGUUCUACAGUCCGACGAUCUAGUGUUUAGAGUCCUUUCAUUUUAAGAUUCAGAAACAGCCUUUGUCCAACAUUUUCUGUAGAAGAACUUCAUCUUAAUUUAUGUCACAAAAUAAUUUAGCACCGUAUAUAGAAUUUUGUCAACAGAGGAUUGAGCAUCA
B14: ENSG00000136451:be:win_1001|CDS|ENSG00000136451|bound_else_gene|NA|bound_elsewhere_windowed (ssRNA)
RNA: GGGAGUUCUACAGUCCGACGAUCACCAAAAGCAGCAGCAGCAGCAGCAGCAGCAGCAGCAGCAGCAGCAACAACAACAACAACAACAUGUGACAAGCUGGCCAGGGAAGCAAGUAGAAACACUGAGACUGUGGGAAGAAGCUGCAACAGAGGAUUGAGCAUCA
B15: chr16:57253408:57253449:+|3pUTR|ENSG00000102931|msi1_unk|FALSE|overlapping (ssRNA)
RNA: GGGAGUUCUACAGUCCGACGAUCUGUGUGGUAGAUUACUUAUCAGAAAACAUAUAUGUCAUCUCUAGAACGAAGAAAAAGCAUAGUAGUUCAAUUCCCAGUGUGUCCCUUUGAUUUUUUUUUUUUAAUAGUAAAAAUAAGAAUCAACAGAGGAUUGAGCAUCA
B16: chr2:206311781:206311882:+|3pUTR|ENSG00000204186|unk|total|mutant (ssRNA)
RNA: B13 RNA with U24C, A25C, U31C, A32C, U83C, A84C, U121C, A122C, U133C, A134C
B17: chr20:53567570:53567671:-|3pUTR|ENSG00000171940|unk|FALSE|unique (ssRNA)
RNA: GGGAGUUCUACAGUCCGACGAUCUCACAAGCUGAGCCAUAUGUACAUAAUCUAGAUUUUGUUUUCAUAGUUUUGCACUUUUAUAGCCUAUUUUUGAAGAUUAACACAUUUGCAAGAUGAUUGACUCAAUCUUUGCCUAAUCCACAACAGAGGAUUGAGCAUCA
B18: chr5:52955293:52955406:+|3pUTR|ENSG00000213949|unk|FALSE|unique (ssRNA)
RNA: GGGAGUUCUACAGUCCGACGAUCUACCAACCAGUGUGAGCUGACUUCAGCACACCACUGAGACAGAUUACACGAUAGACAGAUAGAUAGAUAGAUAGAUAGAUAGAUAGAUAGAUAGAUAGAUAGAUAUUGAUAGAGAACAUGCAACAGAGGAUUGAGCAUCA
B19: chr5:52955293:52955406:+|3pUTR|ENSG00000213949|unk|total|mutant (ssRNA)
RNA: GGGAGUUCUACAGUCCGACGAUCUACCAACCAGUGUGAGCUGACUUCAGCACACCACUGAGACAGAUUACACGACCGACAGACCGACCGACCGACCGACCGACCGACCGACCGACCGACCGACCGAUAUUGACCGAGAACAUGCAACAGAGGAUUGAGCAUCA
B20: chr14:103503186:103503248:+|CDS_3pUTR|ENSG00000075413|msi1_unk|FALSE|overlapping (ssRNA)
RNA: GGGAGUUCUACAGUCCGACGAUCUGCUUCCAAAAUUGCCAAUGAGCUAAAGCUGUAACCCAGUGAUUAUGAUGUAAAUUAAGUAGCAAUUAAAGUGUUUUCCUGAACACUGAUGGAAAUGUAUAGAAUAAUAUUUAGGCAAUACAACAGAGGAUUGAGCAUCA
B21: chr12:76029359:76029534:-|3pUTR|ENSG00000139289|msi1|FALSE|unique (ssRNA)
RNA: GGGAGUUCUACAGUCCGACGAUCAGAAGUUUAAAAAGCUAAAAGUUAAAAAUGGUGUAAUUAUGAAAAUCUAACACUCAAGAUAGUUUCUAAAAGGAAAUCAGUAGUUAAGGAUACCUGAUUUCAAAAUAUUUAAAGCAUAACCAACAGAGGAUUGAGCAUCA
B22: chr11:118750849:118750950:-|3pUTR|ENSG00000110367|msi1|FALSE|unique (ssRNA)
RNA: GGGAGUUCUACAGUCCGACGAUCAUUCUAGAAAGUACUUUGGCCUCGUGCUGUAGAGAGCAGAUUUCUAUGGUACCCUGUGUUAGUAAAGGGGCCCAGAAAUCUGGGAUGUACUGUUUGCUGCCACACUGUCUCAUCUAGUACCAACAGAGGAUUGAGCAUCA

For 22 molecules, binding signal results are on record in article PMC12136788.

Residue numbers refer to the chain shown, from its start. Over roughly 5,800 sequences, “enrichment r” has its median near 0.68; the highest 2% begin near 11. The list comes from a sample in which the highest values are over-represented; it also holds similar and randomly drawn sequences.

In this assay the target is T1, UNK ZnF1-6 (called full-length). The experiment in a line: nsRBNS (natural sequence RNA bind-n-seq); RBNS binding buffer (assumed for nsRBNS): 25 mM Tris pH 7.5, 150 mM KCl, 3 mM MgCl2, 0.01% Triton X-100, 500 ug/ml BSA, 20 U/ml SUPERase-In, 4 C; UNK is unkempt and MSI1 is Musashi-1; names of the RNAs are library labels; protein concentration not given here; high values mean tight binding.
B1 returned a binding signal of 0.988 enrichment R.

Molecule B2 gave a binding signal of 0.956 enrichment R.

B3 registered a binding signal of 4.25 enrichment R.

Turning to B4, the binding signal is 0.575 enrichment R.

As to B5, the binding signal is 2.09 enrichment R.

The molecule B6 yielded a binding signal of 0.468 enrichment R.

Consider B7, for which the binding signal was 0.908 enrichment R.

In turn, B8 yielded a binding signal of 0.542 enrichment R.

As for B9, the binding signal is 0.684 enrichment R.

As for B10, the binding signal came out at 32.9 enrichment R.

As for B11, the binding signal is 3.22 enrichment R.

On to B12, for which the binding signal worked out at 0.548 enrichment R.

Regarding B13, the binding signal amounted to 11.6 enrichment R.

B14 displayed a binding signal of 0.905 enrichment R.

B15 registered a binding signal of 1.9 enrichment R.

With B16, the binding signal was found to be 0.453 enrichment R.

B17: the binding signal came to 3.86 enrichment R.

As to B18, the binding signal was 24.7 enrichment R.

B19 had a binding signal of 0.427 enrichment R.

In turn, B20 gave a binding signal of 11.1 enrichment R.

As to B21, the binding signal was 1.92 enrichment R.

The molecule B22 returned a binding signal of 0.975 enrichment R.
